Laboratory results: PubChem BioAssay (NCATS)
Values joined by “and” are separate entries in the source; they are usually repeats but may differ in a detail not shown here. Equal entries are not always repeated. Results filed as inconclusive are left out. Values without a mark were called inactive. Active and inactive are the calls of the source. The call rests on the fitted dose curve; in most records, active means well fitted curve in the direction sought with a large enough effect; inconclusive means small, poorly fitted or top-dose-only effect, or another doubt; inactive means no such curve, though single readings can be large or run the other way.

assay: qHTS Assay for Identifying Gametocytocidal Compounds (AID 743244);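 on max response: actives lower the fluorescent signal which means gametocytes are killed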; settings: P. falciparum 3D7 stage III-V gametocytes, alamarBlue, 72 h; max response: hits give low values
In short: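 Stage III–V gametocytes of P. falciparum 3D7 were seeded at 20,000 cells/well onto pre-dispensed compounds. After 72 h, 37 °C, 5% CO2, alamarBlue was added for another 24 h.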
On the % scale 0 is the no-effect control and ±100 the full control effect; potency means the concentration at half of the fitted maximal effect.

Compound	max response	Potency
O=c1[nH]c(=O)n([C@H]2CCCO2)cc1F	-0.456%	–
C[n+]1c2cc(N)ccc2cc2ccc(N)cc21 (tested in a mixture with another compound)	–	7.94 µM (active)
CC(C)n1nc(-c2cc3cc(O)ccc3[nH]2)c2c(N)ncnc21	-4.02%	–
CCCCC(CC)CN=C(N)NC(N)=NCCCCCCN=C(N)NC(N)=NCC(CC)CCCC (configuration not stated)	–	6.31 µM (active)
C[C@H]1[C@H](NC(=O)/C(=N/OC(C)(C)C(=O)O)c2csc(N)n2)C(=O)N1S(=O)(=O)O (stereo in doubt)	-0.904%	–
OC[C@@H](O)[C@@H](O[C@@H]1O[C@H](CO)[C@H](O)[C@H](O)[C@H]1O)[C@H](O)[C@@H](O)CO	9.4%	–
c1ccc(OCc2ccc(CCCN3CCOCC3)cc2)cc1	-2.94%	–
CCOC(=O)/C=C(C)/C=C/C=C(C)/C=C/c1c(C)cc(OC)c(C)c1C	14.1%	–
Cc1nc2n(c(=O)c1CCN1CCC(c3noc4cc(F)ccc34)CC1)CCC[C@H]2O	-12.7%	–
CC(=O)[C@H]1CC[C@H]2[C@@H]3C[C@H](C)C4=CC(=O)CC[C@]4(C)[C@H]3[C@@H](O)C[C@]12C	9.78%	–
CCN(CC)CCNC(=O)COc1ccc(Cl)cc1	-6.47%	–
COc1ccc(OC)c(C(O)CNC(=O)CN)c1 (configuration not stated)	-3.82%	–
NC(CO)(CO)CO	0.227%	–
CCN(CCCCOC(=O)c1ccc(OC)c(OC)c1)C(C)Cc1ccc(OC)cc1 (configuration not stated)	14.8%	–
CN1[C@@H]2CC[C@H]1CC(OC(=O)c1c[nH]c3ccccc13)C2 (some centres not stated)	7.82%	–
O=C1OCCN1/N=C/c1ccc([N+](=O)[O-])o1	2.02%	–
CC1(C)O[C@@H]2C[C@H]3[C@@H]4C[C@H](F)C5=CC(=O)C=C[C@]5(C)[C@H]4[C@@H](O)C[C@]3(C)[C@]2(C(=O)CO)O1	-4.1%	–
CC(=O)CC(c1ccc([N+](=O)[O-])cc1)c1c(O)c2ccccc2oc1=O (configuration not stated)	29.4%	–
COc1cc(N)c(Cl)cc1C(=O)NC1CCN(CCCOc2ccc(F)cc2)CC1OC (configuration not stated)	-0.854%	–

Compound	max response	Potency
O=C(Nc1ccc(Cl)c(Cl)c1)C1CC1	14%	–
COc1c(C)c2c(c(O)c1C/C=C(\C)CCC(=O)O)C(=O)OC2	31.6%	–
C[C@]12C=CC(=O)C=C1[C@@H](F)C[C@@H]1[C@@H]2[C@@H](O)C[C@@]2(C)[C@H]1CC[C@]2(O)C(=O)CO	-0.315% and -15.3%	–
CCCCS(=O)(=O)N[C@@H](Cc1ccc(OCCCCC2CCNCC2)cc1)C(=O)O	3.65%	–
Cc1c(C)n(CCN(C)C)c2ccc(C(=O)OCCN(C)C)cc12	8.04%	–
CN1CCN(C(c2ccccc2)c2ccccc2)CC1	-1.32%	–
CC(Cc1cccc(C(F)(F)F)c1)NCCOC(=O)c1ccccc1 (configuration not stated)	8%	–
CCCCCCCCCCCCCCCCOP(=O)([O-])OCC[N+](C)(C)C	-10.8%	–
CCCCC1=NC2(CCCC2)C(=O)N1Cc1ccc(-c2ccccc2-c2nn[nH]n2)cc1	1.29%	–
CCN(CC)C(=O)N1CCN(C)CC1	0.149%	–
CCCCCC=CCC=CCCCCCCCC(=O)OCC	0.796%	–
CN(C(=O)CN(CCO)CC(=O)N(C)C(C)(C)Cc1ccccc1)C(C)(C)Cc1ccccc1	-1.55%	–
CCC(=O)c1c(O)cc(O)cc1O	19%	–
CC1=C(C(=O)O)N2C(=O)[C@@H](NC(=O)[C@H](N)c3ccc(O)cc3)[C@H]2SC1	17.2%	–
CC1(C)O[C@@H]2[C@@H](CO[C@@]3(COS(N)(=O)=O)OC(C)(C)O[C@@H]23)O1	4.37%	–
C[C@H](O)C(=O)Nc1c(I)c(C(=O)NC(CO)CO)c(I)c(C(=O)NC(CO)CO)c1I	9.34%	–
CCN1CCN(c2cc3c(cc2F)c(=O)c(C(=O)O)cn3C2CC2)CC1	1.09%	–
CN(C)CCCOc1nn(Cc2ccccc2)c2ccccc12	10.4%	–
